# Screening results: PubChem BioAssay, National Center for Advancing Translational Sciences (NCATS)
# Sampled rows, rich in hits. Any-hit rate of the full collection: about 12%.
# Sfp PPTase inh: inhibitors of Bacillus subtilis Sfp phosphopantetheinyl transferase; Biochemical Sfp PPTase activity, qHTS; 310,000 compounds, 3.5% hits; Potency, µM, usual class: inhibitors; Q9F4F7;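 further: the enzyme is Sfp with the accession as filed and its product quenches rhodamine fluorescence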
#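 Buffer: 50 mM Hepes-Na pH 7.6, 10 mM MgCl2, 0.01% Nonidet P-40, 0.01% BSA. Enzyme 15 nM, pre-exposed to compound 15 min; substrates then added and fluorescence change tracked over 30 min.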
# HP1b binding inh: HP1-beta chromodomain-methylated histone interaction inhibition | AlphaScreen HP1-beta / biotin-H3K9me3 peptide binding | Potency, µM (titrated, usually from 114 µM), usual class: inhibitors | AID 540317 | 390,000 compounds, 0.56% hits | P83916; further: nearly all actives have a fitted effect of over 70% in size
#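 HP1-beta protein (50 nM final) preincubated 30 min at room temperature with biotinylated H3(1-18)K9me3 peptide (50 nM) in PBS pH 7.4, 0.01% Tween-20, then compound added for 30 min. AlphaScreen streptavidin donor/nickel chelate acceptor beads (10 ug/mL final), 30 min dark, luminescence read.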
# BAZ2B block: blocks human BAZ2B; Q9UIF8; AlphaScreen BAZ2B-H3K14Ac peptide displacement; Potency, µM (top dose mostly 114 µM), most hits filed as inhibitors; 360,000 compounds, 4.4% hits; AID 504333; further: nearly all actives have a fitted effect of over 60% in size
#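 Multi-concentration screen (max 110 uM) measuring displacement of acetylated histone H3 peptide from BAZ2B by AlphaScreen, using 50 nM protein, 50 nM peptide and 10 ug/mL streptavidin donor plus Ni-chelate acceptor beads.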
# JMJD2A Tudor inh: blocks the human JMJD2A Tudor domain | O75164 | AlphaScreen JMJD2A-Tudor / H3K4me3 peptide binding | Potency, µM (top dose mostly 114 µM), actives largely listed as inhibitors | 390,000 compounds, 4.4% hits | AID 504339; further: nearly all actives have a fitted effect of over 50% in size
# Target sequence (O75164 whole entry, looked up, the tested form may be a part): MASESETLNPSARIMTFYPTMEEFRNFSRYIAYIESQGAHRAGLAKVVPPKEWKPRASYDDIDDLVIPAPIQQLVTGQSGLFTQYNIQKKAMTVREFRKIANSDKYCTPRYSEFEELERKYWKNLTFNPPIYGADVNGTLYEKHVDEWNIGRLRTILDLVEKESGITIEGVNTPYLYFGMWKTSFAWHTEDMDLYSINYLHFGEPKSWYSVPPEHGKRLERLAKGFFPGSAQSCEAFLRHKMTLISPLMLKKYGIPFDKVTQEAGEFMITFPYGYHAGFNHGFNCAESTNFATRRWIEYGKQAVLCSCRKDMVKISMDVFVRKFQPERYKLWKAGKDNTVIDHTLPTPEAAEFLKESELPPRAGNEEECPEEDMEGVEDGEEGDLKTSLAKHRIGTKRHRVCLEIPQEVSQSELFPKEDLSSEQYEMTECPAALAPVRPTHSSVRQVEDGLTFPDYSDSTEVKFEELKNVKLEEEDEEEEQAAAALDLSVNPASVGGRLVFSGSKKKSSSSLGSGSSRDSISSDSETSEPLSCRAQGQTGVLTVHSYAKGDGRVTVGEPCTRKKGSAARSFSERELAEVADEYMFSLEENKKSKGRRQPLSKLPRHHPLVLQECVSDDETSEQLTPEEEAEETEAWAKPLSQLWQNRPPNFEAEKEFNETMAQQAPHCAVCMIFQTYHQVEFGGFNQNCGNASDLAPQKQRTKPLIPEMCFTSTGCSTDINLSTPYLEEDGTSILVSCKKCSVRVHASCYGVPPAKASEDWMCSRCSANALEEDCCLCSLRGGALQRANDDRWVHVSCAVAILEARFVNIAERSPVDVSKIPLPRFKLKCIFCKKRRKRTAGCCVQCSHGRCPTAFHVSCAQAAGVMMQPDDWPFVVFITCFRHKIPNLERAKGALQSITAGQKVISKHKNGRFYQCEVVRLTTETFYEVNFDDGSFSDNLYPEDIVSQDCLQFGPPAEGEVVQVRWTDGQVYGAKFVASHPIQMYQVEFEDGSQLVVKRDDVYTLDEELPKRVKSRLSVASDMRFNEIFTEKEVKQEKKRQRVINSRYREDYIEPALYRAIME
# G9a inh: blocks human histone lysine methyltransferase G9a; Q96KQ7; G9a H3K9 monomethylation, AlphaScreen, 2 h; Potency, µM (highest dose often 102 µM), hits mostly inhibitors; 350,000 compounds, 8.8% hits; further: nearly all actives have a fitted effect of over 75% in size
#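 Chemiluminescent proximity detection of H3K9 monomethylation, read after 10 min bead incubation in the dark. Reaction: 20 nM G9a, 500 nM biotin-H3K9 peptide, 20 uM SAM cofactor, 2 h, room temperature, following 15 min enzyme-compound preincubation.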
# Hits are given with their value; i = inactive; ? = inconclusive; nt = no result shown; [ ] = remark or other dose. The call rests on the fitted dose curve; in most records, active means well fitted curve in the direction sought with a large enough effect; inconclusive means small, poorly fitted or top-dose-only effect, or another doubt; inactive means no such curve, though single readings can be large; an effect the other way counts as inactive or inconclusive.
SMILES,Sfp PPTase inh,HP1b binding inh,BAZ2B block,JMJD2A Tudor inh,G9a inh
CCN1C(=O)N[C@@H](c2cccc(C(F)(F)F)c2)C(C(=O)OC)=C1C,i,i,nt,i,nt
CCCCCSc1nnc2c(n1)OC(CC)Nc1ccc(Br)cc1-2 (stereo unspecified),nt,i,i,i,i
CCOc1ccc(NC(=O)Cn2cc(C(=O)C3CC3)c3ccccc32)cc1,i,i,i,i,i
CN(Cc1ccccc1F)C(=O)c1ccc(NC(=O)CC2SC(N3CCCCC3)=NC2=O)cc1 (stereo unspecified),nt,i,nt,i,nt
Cc1ccsc1/C=N/N1CCN(c2ccccc2)CC1,i,i,?,?,i[2.33 µM]
O=C(Nc1ccc(S(=O)(=O)N2CCCC2)cc1)c1cncc(Br)c1,nt,i,i,i,i
Cc1ccccc1CS(=O)(=O)c1nnc([C@H](CC(C)C)NC(=O)OC(C)(C)C)o1,22µM,i,i,i,35µM
O=C(O)c1ccc(/C=N/NC(=O)c2ccc(CN3c4cccc5cccc(c45)S3(=O)=O)cc2)cc1,i,i,50µM,?,i
CCN1Cc2cccc(C(=O)Nc3ccc(F)cc3)c2C1=O,nt,i,i,i,i
COc1ccc(CCNC(=O)Cc2c(C)c3cc4c(C(C)(C)C)coc4c(C)c3oc2=O)cc1,nt,i,i,i,i
Cn1c2[n+](c3ccc(Cl)cc3c1=O)Cc1ccccc1-2,i,i,i,i,28µM
CN1C(=O)/C(=C/c2cn(CC(=O)N3CCCCC3)c3ccccc23)c2ccccc21,i,nt,?,nt,11.2µM
CC(CC(=O)Nc1nnc(C(C)(C)C)s1)c1ccccc1 (stereo unspecified),50.1µM,i,i,i,25.1µM
COc1ccc(S(=O)(=O)N2CCN(Cc3ccc(Cl)cc3)CC2)cc1,i,?,?,10µM,2.5µM
COC(=O)c1cc(C)sc1NC(=S)N1CCN(CCc2ccccc2)CC1,i,i,?,i,?
COCC(=O)N(Cc1ccco1)c1nnc(C2CCOC2)s1 (stereo unspecified),i,i,i,i,79µM
CCOC(=O)CCN1C(=O)[C@H]2[C@H]3[C@H](O)[C@H](O)C/C(=N/OCc4ccccc4)[C@@H]3CC[C@@H]2C1=O,i,nt,nt,nt,nt
O=C1OC(c2ccc(Cl)cc2)/C(=C(/O)c2ccccc2)C1=O (stereo unspecified),i,i,?,32µM,nt
Cc1cc(C)nc(/N=C2/NC(=O)CS2)n1,32µM,i,?,22µM,20µM
CCOc1ccccc1N1CCN(S(=O)(=O)c2cccs2)CC1,i,i,i,i,i
CCOc1ccc(NC(=O)Nc2cccs2)cc1,56µM,i,i,i,?
Cc1ccc(N2C(=O)N3[C@H](c4ccc(F)cc4)[C@@H]4C(=O)N(C5CCCCC5)C(=O)[C@@H]4[C@]3(Cc3ccccc3)C2=O)cc1,i,i,?,i,nt
COc1ccc(CCNC(=O)CC(C)S(=O)(=O)c2ccc3c(c2)NC(=O)CO3)cc1OC (stereo unspecified),i,i,i,i,i
CCOc1ccc(NC(=O)CN(C)C(=O)C2CC(=O)N(c3cccc(SC)c3)C2)cc1OCC (stereo unspecified),nt,i,nt,i,nt
CCOc1ccc(NS(=O)(=O)c2ccc(C(=O)N(C)Cc3cccc(OC)c3OC)cc2)cc1,i,i,i,89µM,i
SMILES,Sfp PPTase inh,HP1b binding inh,BAZ2B block,JMJD2A Tudor inh,G9a inh
CC1CCCC(C)N1C(=O)Cn1cc(/C=C2/C(=O)Nc3ccccc32)c2ccccc21 (stereo unspecified),i,?,?,?,10µM
CC1Cc2nc(SCC(=O)NCC3CCCO3)n(C)c(=O)c2S1 (stereo unspecified),i,i,i,i,nt
COc1cc(OC)cc(C(=O)OCC(=O)Nc2nnc(-c3ccccc3)o2)c1,nt,i,nt,50µM,nt
COC(=O)c1ccc2c(c1)C(C)(C)C(/C=C/c1ccc(OC)c(OC)c1OC)=[N+]2C,17.8µM,i,?,56.2µM,i[0.0925 µM]
CN(C)CCCNc1cc(C(C)(C)C)nc2c(-c3ccccc3)cnn12,50µM,i,i,i,nt
COc1ccc(-c2nnc3n2N=C(c2ccc(OC)cc2OC)CS3)cc1,i,nt,nt,i,nt
COc1cc2nc(SCC(=O)Nc3ccc(F)cc3)n3nc(CCn4c(C)nc5ccccc54)nc3c2cc1OC,nt,i,nt,i,i
Cc1cccc(C)c1NC(=O)COC(=O)CSc1nnc(N)s1,i,i,i,i,i
CCCCOc1ccc(S(=O)(=O)n2nc(C)c(S(=O)(=O)N3CCC(C)CC3)c2C)cc1,nt,i,i,i,i
CC(C)NC(=O)c1ccccc1NC(=O)C1COc2ccccc2O1 (stereo unspecified),i,i,i,50µM,i
O=C(NCCCN1CCOCC1)C1CCN(S(=O)(=O)c2cccc(Cl)c2Cl)CC1,nt,i,i,i,i[0.501 µM]
Cc1noc(C)c1NC(=O)Nc1ccc2c(c1)C(=O)N([C@H](C)CO)C[C@H](C)[C@@H](CN(C)S(=O)(=O)c1c(C)noc1C)O2,nt,i,nt,i,nt
